{"source": "PubChem BioAssay (NCATS)", "note": "Active and inactive are the calls of the source. Calls come from the whole dose curve; as a rule, active = well fitted curve in the direction sought with a large enough effect; inconclusive = small, poorly fitted or top-dose-only effect, or another doubt; inactive = no such curve, though single readings can be large or run the other way. Potency is the fitted concentration of half-maximal effect."}
{"assay": "Validation qHTS assay for inhibitors of Activation Induced Cytidine Deaminase (AID): UDG Counterscreen signal (AID 1347427); for activity, negative = inhibition: 0% is about no effect", "details": "biochemical UDG counterscreen, fluorescence signal; series mostly up to 115 µM; activity, negative = inhibition: at the top concentration", "description": "Assay Provider (PI) Patricia Gearhart Ph.D.\nNational Institute on Aging\nNational Institute of Health (NIH), Bethesda, MD\nAssay Provider (PI) Rahul Kohli Ph.D.\nPerelman School of Medicine\nUniversity of Pennsylvania, Philadelphia, PA\nActivation-Induced Deaminase (AID) is a cytosine deaminase which converts cytosine into uracil within stretches of ssDNA. The presence of uracil in DNA initiates a cascade of mutagenic DNA repair to introduce point mutations and DNA double strand breaks. Specific targeting of AID to the immunoglobulin heavy chain loci (Igh) promotes mutagenesis in the antibody variable region for somatic hypermutation (SHM) or switch regions leading to class switch recombination (CSR). However, AID also plays a role in accumulating unnecessary mutations across the genome. Mis-targeting of AID results in the initiation of tumor development and leads to greater drug resistance among cancer cells when continually expressed. To identify an AID inhibitor, a small molecule library will be screened in collaboration with NCATS core facility at NIH. To confirm biological function, inhibitors will be examined in an in vitro murine B-cell activation assay and subsequent secondary validation screens. Top molecules will be further screened to identify inhibitory efficacy against a wild type primary splenocytes assay. Using these approaches, we hope to identify a small molecule with great efficacy and low toxicity for use as a molecular probe to further characterize AID's intricacies, or even as a therapeutic.\nA FRET based analysis of cytosine deamination, was developed to identify potential inhibitors of AID catalytic activity. This screen has two signal output, Read 1 evaluates the AID inhibition response. The second readout (Read 2) evaluates UDG response and is uses as a counterscreen to exclude false positive inhibitors. Inhibition in AID and inactivity in the UDG signal is the desired outcome for this assay.\nSEQUENCE No. (e.g., 1, 2, 3, etc.); […] (e.g., Cells, Incubation, Reagent, etc.); VALUE; DESCRIPTION\n1a; Reagent; 3 uL; [4/3x] 1 uM AID/2.67 U/mL UDG\n1b; Reagent; 3 uL; 2 U/mL UDG\n1c; Reagent; 3 uL; 1 uM AID\n2a; Compound; 46 nL; Follow-up plates (0.64 uM - 10 mM)\n2b; Control; 46 nL; ATA ([…] - 10 mM)\n3; Time; 10 min; incubation at room temperature\n5; Time; 4 hr; incubation at room temperature\n6; Reagent; 4 uL; [2x] 250 mM NaOH\n7; Time; 15 sec; centrifuge at 1000 rpm\n8; Time; 30 min; incubation at room temperature\n9a; Detection; fluorescence (Read 1: AID); EnVision (PerkinElmer) plate reader, 540 excitation and 590 emission filters\n9b; Detection; fluorescence (Read 2: UDG); EnVision (PerkinElmer) plate reader, 560 excitation and 665 emission filters\nNOTES (numbers refer to sequence above)\n1a; Reagents were dispensed in a medium-binding black solid-bottom Greiner plates (789176F) using a BioRptr liquid dispenser. Dispense 3 uL of [4/3x] 1 uM AID (provided by Kohli lab) and [4/3x] 2 U/mL UDG (NEB M0280L) into columns 1, 2, 5 to 48.\n1b; Dispense 3 uL of [4/3x] 2 U/mL UDG into column 3.\n1c; Dispense 3 uL of [4/3x] 1 uM AID into column 4.\n2b; 10 mM Aurintricarboxylic Acid (Sigma A1895) (ATA, 8-point, n = 2, 1:2.5 dilution in column 2) double pin-transferred (Dip Factor = 2) using the Kalypsys (Wako USA) pintool equipped with a 1536 pinhead for a [final] range of 186 nM - 114 uM.\n3; Room temperature incubation.\n4; Dispense 1 uL of substrate mixture from the Kohli lab [4x] […] DJC20 and [4x] 250 nM DJC23 into columns 1 to 48 .\n5; Room temperature incubation.\n6; Dispense 4 uL of substrate mixture [2x] 250 mM NaOH into columns 1 to 48.\n7; Centrifugation step to remove bubbles.\n8; Room temperature incubation\n9a; Fluorescence signal (column label AID) was read using the EnVision plate reader. Excitation filter = 540(8) nm, barcode = 311; Emission filter = 590(20) nm, barcode = 217; Mirror = D555, barcode = 405.\n9b; Fluorescence signal (column label UDG) was read using the EnVision plate reader. […]"}
{"smiles": "COc1ccc2cc([C@H](C)C(=O)O)ccc2c1", "activity, negative = inhibition": "2.18% (inactive)"}
{"smiles": "Cc1cc(O)c2c(c1)C(=O)c1cc(O)cc(O)c1C2=O", "activity, negative = inhibition": "-6.85% (inactive)"}
{"smiles": "CNC[C@H](O)c1ccc(O)c(O)c1", "activity, negative = inhibition": "10% (inactive)"}
{"smiles": "Oc1ccc(-c2nc(-c3ccc(F)cc3)c(-c3ccncc3)[nH]2)cc1", "activity, negative = inhibition": "6.15% (inactive)"}
{"smiles": "Cc1cccc(C#Cc2ccccc2)n1", "activity, negative = inhibition": "5.61% (inactive)"}
{"smiles": "O=c1ccc2ccc(O)c(O)c2o1", "activity, negative = inhibition": "11.1% (inactive)"}
{"smiles": "NC(=NCc1ccccc1)NC(=O)c1nc(Cl)c(N)nc1N", "activity, negative = inhibition": "6.14% (inactive)"}
{"smiles": "Cc1c(OCC(F)(F)F)ccnc1CS(=O)c1nc2ccccc2[nH]1", "note": "(stereo unspecified)", "activity, negative = inhibition": "5.29% (inactive)"}
{"smiles": "O=C(c1ccccc1)c1ccc2n1CCC2C(=O)O", "note": "(stereo unspecified)", "activity, negative = inhibition": "10.1% (inactive)"}
{"smiles": "NNc1nncc2ccccc12", "Potency": "39.8 µM (active)"}
{"smiles": "CCN(CC)C(=S)SSC(=S)N(CC)CC", "activity, negative = inhibition": "9.19% (inactive)"}
{"smiles": "C[C@@H](N)C1CCC(C(=O)Nc2ccncc2)CC1", "note": "(stereo partly specified)", "activity, negative = inhibition": "14.4% (inactive)"}
{"smiles": "O=c1cc(N2CCOCC2)oc2c(-c3ccccc3)cccc12", "activity, negative = inhibition": "6.28% (inactive)"}
{"smiles": "COc1cc2c(cc1OC)C1CC(=O)C(CC(C)C)CN1CC2", "note": "(stereo unspecified)", "activity, negative = inhibition": "12.5% (inactive)"}
{"smiles": "O=C(CCc1ccc(O)cc1)c1c(O)cc(O)cc1O", "activity, negative = inhibition": "7.7% (inactive)"}
{"smiles": "COc1cc2nc(N3CCN(C(=O)C4CCCO4)CC3)nc(N)c2cc1OC", "note": "(stereo unspecified)", "activity, negative = inhibition": "0.708% (inactive)"}
{"smiles": "O=C1NC(=O)C(c2ccccc2[N+](=O)[O-])=C1Nc1ccc(O)c(Cl)c1", "activity, negative = inhibition": "-8.96% (inactive)"}
{"smiles": "Nc1nc(OCc2ccccc2)c2[nH]cnc2n1", "activity, negative = inhibition": "5.03% (inactive)"}
{"smiles": "Nc1ccn([C@@H]2O[C@H](CO)[C@@H](O)C2O)c(=O)n1", "note": "(stereo partly specified)", "activity, negative = inhibition": "-3.43% (inactive)"}
{"smiles": "CC(=O)N1CCN(c2ccc(OC[C@H]3CO[C@](Cn4ccnc4)(c4ccc(Cl)cc4Cl)O3)cc2)CC1", "activity, negative = inhibition": "10.8% (inactive)"}
{"smiles": "O=C(O)c1cccnc1Nc1cccc(C(F)(F)F)c1", "activity, negative = inhibition": "11.6% (inactive)"}
{"smiles": "CN(C)CCCC1(c2ccc(F)cc2)OCc2cc(C#N)ccc21", "note": "(stereo unspecified)", "activity, negative = inhibition": "2.86% (inactive)"}
{"smiles": "CC1(C)C(=O)N(CCN2CCC(C(=O)c3ccc(F)cc3)CC2)c2ccccc21", "activity, negative = inhibition": "3.32% (inactive)"}
{"smiles": "O=C1c2c(O)cc(O)cc2OC(c2ccc(O)c(O)c2)C1O", "note": "(stereo unspecified)", "activity, negative = inhibition": "-7.92% (inactive)"}
{"smiles": "O=c1c(O)c(-c2ccc(O)cc2O)oc2cc(O)cc(O)c12", "activity, negative = inhibition": "6.85% (inactive)"}
{"smiles": "CC(=O)O[C@H]1C(=O)[C@@]2(C)C([C@H](OC(=O)c3ccccc3)[C@]3(O)C[C@H](OC(=O)[C@H](O)[C@@H](NC(=O)c4ccccc4)c4ccccc4)C(C)=C1C3(C)C)[C@]1(OC(C)=O)CO[C@@H]1C[C@@H]2O", "note": "(stereo partly specified)", "activity, negative = inhibition": "7.53% (inactive)"}
{"smiles": "OC(CN1CCN(c2cccc(Cl)c2)CC1)C(c1ccccc1)c1ccccc1", "note": "(stereo unspecified)", "activity, negative = inhibition": "8.33% (inactive)"}
{"smiles": "COc1ccccc1N1CCN(CCN(C(=O)C2CCCCC2)c2ccccn2)CC1", "activity, negative = inhibition": "7.59% (inactive)"}
{"smiles": "CCOC(=O)C(C)Oc1cccc2c(=O)n(CC(=O)Nc3ccc4c(c3)OCCO4)ccc12", "note": "(stereo unspecified)", "activity, negative = inhibition": "13.5% (inactive)"}
{"smiles": "NCCCCNCCCN", "activity, negative = inhibition": "12.8% (inactive)"}
{"smiles": "CC1(C)NC(=O)N(c2ccc([N+](=O)[O-])c(C(F)(F)F)c2)C1=O", "activity, negative = inhibition": "-13.5% (inactive)"}
{"smiles": "O=Nc1c(-c2c(O)[nH]c3cc(Br)ccc23)[nH]c2ccccc12", "activity, negative = inhibition": "-0.717% (inactive)"}
{"smiles": "Nc1nc(N)c(N=O)c(OCC2CCCCC2)n1", "activity, negative = inhibition": "5.52% (inactive)"}
{"smiles": "O=C1c2ccccc2-c2n[nH]c3cccc1c23", "activity, negative = inhibition": "-2.05% (inactive)"}
{"smiles": "O=c1c(O)c(-c2cc(O)c(O)c(O)c2)oc2cc(O)cc(O)c12", "activity, negative = inhibition": "-10.4% (inactive)"}
{"smiles": "CC(C)c1ccc2c(c1)c(SC(C)(C)C)c(CC(C)(C)C(=O)O)n2Cc1ccc(Cl)cc1", "activity, negative = inhibition": "0.922% (inactive)"}
